APOBEC3G inh: blocks human APOBEC3G single-stranded DNA deamination | Q9HC16 | recombinant A3G, ssDNA deamination FAM/TAMRA fluorescence | inhibition, % at 20 µM | hit rate 0.28% among 330,000;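 active = inhibition of at least 40% at 20 µM, with no more than 30% in the related APOBEC3A deaminase screen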;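 note: plate controls were DMSO wells with A3G for no effect and wells lacking A3G enzyme for full effect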
APOBEC3A inh: blocks human APOBEC3A ssDNA deamination; recombinant A3A, FAM/TAMRA ssDNA deamination fluorescence; inhibition, % at 20 µM; hit rate 0.41% among 330,000; P31941; AID 493011;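 active = at least 40% inhibition at 20 µM here, with at most 30% in a related deaminase screen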;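 note: plate controls were A3A with DMSO for no effect and wells lacking A3A enzyme for full effect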
Target sequence (P31941 whole entry, looked up): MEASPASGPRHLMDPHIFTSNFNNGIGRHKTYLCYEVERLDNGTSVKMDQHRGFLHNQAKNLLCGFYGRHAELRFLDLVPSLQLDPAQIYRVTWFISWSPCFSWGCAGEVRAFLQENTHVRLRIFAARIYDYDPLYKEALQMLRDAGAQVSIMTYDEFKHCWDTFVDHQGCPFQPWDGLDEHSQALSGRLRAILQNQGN
M18AAP inhibitor: PfM18AAP enzyme inhibition; recombinant PfM18AAP, H-Glu-NHMec fluorogenic cleavage; inhibition, % at 7.35 µM; hit rate 1.2% among 290,000;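 active = inhibition above the campaign mean inhibition over all tested compounds plus 3 SD, cut at about 28% in these data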;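 note: 0% = plate median of test compound wells and 100% = 2 mM ZnCl2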
ALR inh: human ALR oxidase inhibition via reduced H2O2 | P55789 | purified ALR, DTT oxidation, H2O2 HRP-luminol luminescence | inhibition, % (no concentration beside the values) | hit rate 3.8% among 290,000 | AID 485317;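 active = mean replicate inhibition above about 79%, with every replicate also reaching it, limit read from the data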
Target sequence (P55789 whole entry, looked up): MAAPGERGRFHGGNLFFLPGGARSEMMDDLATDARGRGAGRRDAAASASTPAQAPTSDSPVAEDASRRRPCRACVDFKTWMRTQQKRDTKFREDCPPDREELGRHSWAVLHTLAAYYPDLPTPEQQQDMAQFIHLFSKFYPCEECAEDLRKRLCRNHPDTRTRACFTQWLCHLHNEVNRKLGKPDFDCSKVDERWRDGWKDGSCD
CR mimetic SO: caloric restriction mimetics inhibiting age-related superoxide in yeast | S. cerevisiae aged cells, superoxide DHE fluorescence; stronger effect = lower value | superoxide response (% of plate mean), % at 10 µM | hit rate 0.18% among 330,000 | AID 2690;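 active = superoxide response under a set limit, about three screen SD below normal, cut at about 65% in these data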;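 note: yeast aged for seven days with compound at 30 °C before DHE staining; 100% = average MFI of all compound-treated wells on the plate with controls excluded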
CendR NRP1 mod: alters CendR peptide binding to human NRP-1; FAM-RPARPAR peptide binding to NRP-1, fluorescence polarization; inhibition, % at 25 µM; hit rate 0.85% among 360,000;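 active = inhibition or corrected inhibition above about 18%, plus a signal ratio from 0.5 to 1.5, limit read from the data, passing the limit was not always enough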
Numbers without * were called inactive; · = no result shown. A selection: hits, their analogues and other compounds. The true share with any hit is near 5.2%.

SMILES	APOBEC3G inh	APOBEC3A inh	M18AAP inhibitor	ALR inh	CR mimetic SO	CendR NRP1 mod
Cc1nn(C)cc1C(C(=O)NC1CCCCC1)N(C(=O)Cc1cccs1)c1ccc(Cl)cc1 (stereo not given)	-8.6	0.1	2.1	12.7	103.0	-2.9
CN(C)c1nc(Oc2ccc(/C=N/O)cc2)nc(N(C)C)n1	-1.4	-2.6	0.1	98.8*	103.2	11.2
O=C(CSCc1ccc(F)cc1)NCc1ccc2c(c1)OCO2	-5.5	0.8	-5.5	6.2	98.0	-9.4
NC(=O)C1CCCN1 (stereo not given)	-13.3	-3.6	-6.1	0.1	98.5	21.9*
CCOc1cc(/C=N/Nc2nc(=O)[nH]nc2C)ccc1O	-1.3	-0.2	13.7	99.0*	92.9	8.9
O=C1NC(=Nc2ccccc2)S/C1=C\c1cccnc1	-5.7	-2.6	5.4	·	101.5	9.1
O=C(CSCCO)Nc1cccc([N+](=O)[O-])c1	-5.6	6.2	-10.5	-3.7	111.0	1.8
N#Cc1ccccc1Sc1ccccc1C(=O)Nc1ccc(Br)cc1	-0.2	0.2	0.8	1.3	90.9	-0.9
Cc1cc(C)nc(SCNC(=O)c2ccccc2)n1	-7.4	-6.4	45.0*	2.4	108.0	14.6
CN1/C(=C/C=C(/C#N)C(N)=O)C(C)(C)c2ccccc21	-3.8	-2.7	-8.8	92.0*	96.5	-99.1
CSc1cccc(NC(=O)c2cc(S(=O)(=O)N3CCCC3)cn2C)c1	-8.3	-1.4	1.9	-6.3	94.2	9.8
COc1ccc(-c2cn(-c3ccccc3)nc2CO)cc1	-4.5	-0.9	-1.9	97.4*	120.7	-7.7
Cn1ncc2c(Nc3ccc(Cl)c(Cl)c3)ncnc21	-5.9	-5.5	2.4	·	128.3	-4.8
O=C(Nc1ccccc1)N(Cc1ccccc1)C1=NCCS1	-4.5	-2.1	-1.0	98.7*	91.7	-4.5
COc1ccc(Cl)cc1-c1nc(SCC(=O)N(C)C)n[nH]1	-0.5	5.6	-3.8	·	85.9	4.5
Cn1ccc(C(=O)Nc2cccnc2Cl)n1	-5.5	0.4	-1.4	·	·	11.3
CC(=O)COC(=O)c1ccc2noc(-c3ccccc3)c2c1	-7.0	0.4	30.2*	-3.4	112.3	-2.9
Cc1csc(SCC(=O)Nc2ccc(Cl)cn2)n1	-5.8	1.6	6.2	92.0*	101.8	0.2
CC(C)c1ccccc1NC(=S)NCCCn1ccnc1	-15.8	-5.0	0.7	87.0*	104.4	9.5
Cc1c(NC(=O)CSc2nc(N)cc(N)n2)c(=O)n(-c2ccccc2)n1C	-2.7	0.2	·	-0.3	132.3	20.5*
CCOC(=O)C1CCCN(c2c(NCCCN(CC)c3ccccc3)c(=O)c2=O)C1 (stereo not given)	-2.1	-2.5	-6.6	98.4*	120.3	1.0
CN(C)c1ccc(Nc2nc(N)c3ccccc3n2)cc1	5.4	0.0	-34.3	99.4*	94.1	9.1
COC(=O)C1=C(C)N(Cc2ccccc2)C(=NCc2ccccc2)N[C@H]1c1cccc(C(F)(F)F)c1	-1.0	19.3	·	-12.3	86.1	0.9
CN(c1cccc(F)c1)c1cc2c(c3c1ccn3C)C1CCC2C1 (stereo not given)	·	·	·	·	·	12.5
Cc1ccn2c(NC3CCCC3)c(-c3ccccn3)nc2c1	-4.0	-1.0	-5.1	97.8*	88.5	15.5
CCCC(=O)Nn1cnc2c(c1=O)C1(CCCC1)Cc1ccccc1-2	-1.9	2.0	-4.2	1.8	85.9	25.3*
Cc1cccc(N2CCN(c3ccc(NC(=O)/C=C(/C(=O)O)c4ccccc4)cc3)CC2)c1	-1.7	-2.7	6.8	95.8*	112.8	-4.7
COc1ccccc1NC(=O)c1ccc(NC(=O)c2nc3nccc(C)n3n2)cc1	-6.8	1.1	·	4.9	90.6	0.7
Cc1oc(-c2ccccc2F)nc1CS(=O)CC(=O)NCc1ccccc1 (stereo not given)	-7.4	-6.4	2.4	97.1*	109.0	3.4
CCOc1ccc(NC(=S)NCCCn2ccnc2)cc1	-2.5	-3.9	-6.5	8.6	108.0	2.8
